13 sequences from paper PMC8384837, “Expanding the binding specificity for RNA recognition by a PUF domain” can be followed below.

Numbering of substitutions follows the chain as printed.

What all share (assay): yeast three-hybrid, YBZ-1, SC-Leu-His + 0.5 mM 3-AT, 4 days
Common to all, as to conditions: tags: N-Gal4 AD-HA kept; label: inside an RPR1-promoter hybrid RNA with tandem MS2 sites; ssRNA

One assay has as its target PUM1 PUF domain R4-MPH (Homo sapiens, UniProt Q14671 828-1176, N971M;H972P;Q975H). The gist of the method:
(§1)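 Each repeat of the Pumilio-1 PUF domain was randomized at its three base-contacting residues, and these libraries were co-expressed from a centromeric plasmid with matching RNA elements in strain YBZ-1. After four days on SC-Leu (input) or SC-Leu-His + 0.5 mM 3-AT (selection), the repeat regions were PCR-amplified and Illumina-sequenced. The interaction score compares variant frequency between input and selection as a log change, computed in log2 with a pseudocount of 1 for absent variants.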

In the next assay the target is T1, PUM1 PUF domain R6-GFQ (Homo sapiens, UniProt Q14671 828-1176, N1043G;Y1044F).
T1 sequence: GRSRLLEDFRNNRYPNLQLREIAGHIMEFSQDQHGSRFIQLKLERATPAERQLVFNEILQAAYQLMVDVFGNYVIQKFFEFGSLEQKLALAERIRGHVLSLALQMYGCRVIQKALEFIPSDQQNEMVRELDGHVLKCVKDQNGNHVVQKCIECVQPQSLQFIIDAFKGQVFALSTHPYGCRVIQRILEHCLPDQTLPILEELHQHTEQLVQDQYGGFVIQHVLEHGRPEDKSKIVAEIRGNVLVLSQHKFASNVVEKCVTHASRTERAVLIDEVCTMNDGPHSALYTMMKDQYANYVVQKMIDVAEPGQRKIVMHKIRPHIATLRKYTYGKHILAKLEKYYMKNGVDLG
The gist of the method:
as §1

In a further assay the target is PUM1 PUF domain R8-RWE (Homo sapiens, UniProt Q14671 828-1176, N1122R;Y1123W;Q1126E). The gist of the method:
as §1

The next assay has as its target T2, PUM1 PUF domain R6-TWK (Homo sapiens, UniProt Q14671 828-1176, N1043T;Y1044W;Q1047K).
T2 sequence: T1 sequence with G216T, F217W, Q220K
In short, it runs like this:
as §1

Another assay deals with PUM1 PUF domain R5-NRV (Homo sapiens, UniProt Q14671 828-1176, C1007N;Q1011V). In short, it runs like this:
as §1

For the next assay, the target named is T3, PUM1 PUF domain R6-CYV (Homo sapiens, UniProt Q14671 828-1176, N1043C;Q1047V).
T3 sequence: T1 sequence with G216C, F217Y, Q220V
In short, it runs like this: as §1

For another assay, the target named is PUM1 PUF domain R4-SNL (Homo sapiens, UniProt Q14671 828-1176, N971S;H972N;Q975L). The gist of the method:
as §1

A further assay has as its target PUM1 PUF domain R3-VYF (Homo sapiens, UniProt Q14671 828-1176, C935V;R936Y;Q939F). In short, it runs like this:
as §1

A further assay has as its target T4, PUM1 PUF domain R6-GHS (Homo sapiens, UniProt Q14671 828-1176, N1043G;Y1044H;Q1047S).
T4 sequence: T1 sequence with F217H, Q220S
In short, it runs like this: as §1

The target in a further assay is PUM1 PUF domain R3-ARA (Homo sapiens, UniProt Q14671 828-1176, C935A;Q939A). In short, it runs like this: as §1
The next assay has as its target PUM1 PUF domain R8-KKV (Homo sapiens, UniProt Q14671 828-1176, N1122K;Y1123K;Q1126V). The gist of the method: as §1
A further assay concerns the target PUM1 PUF domain R8-VYK (Homo sapiens, UniProt Q14671 828-1176, N1122V;Q1126K). In short, it runs like this:
as §1

The target in the next assay is PUM1 PUF domain R3-RAP (Homo sapiens, UniProt Q14671 828-1176, C935R;R936A;Q939P). In short, it runs like this:
as §1

Another assay has as its target PUM1 PUF domain R4-EYM (Homo sapiens, UniProt Q14671 828-1176, N971E;H972Y;Q975M). The gist of the method: as §1
For a further assay, the target named is PUM1 PUF domain R5-RMR (Homo sapiens, UniProt Q14671 828-1176, C1007R;R1008M;Q1011R). The gist of the method:
as §1

For another assay, the target named is PUM1 PUF domain R5-KAS (Homo sapiens, UniProt Q14671 828-1176, C1007K;R1008A;Q1011S). In short, it runs like this: as §1
In a further assay the target is PUM1 PUF domain R1-QWR (Homo sapiens, UniProt Q14671 828-1176, S863Q;R864W;Q867R). The gist of the method: as §1
The target in a further assay is PUM1 PUF domain R1-QVK (Homo sapiens, UniProt Q14671 828-1176, S863Q;R864V;Q867K). The gist of the method: as §1
In a further assay the target is PUM1 PUF domain R7-KRV (Homo sapiens, UniProt Q14671 828-1176, S1079K;N1080R;E1083V). The gist of the method: as §1
For the next assay, the target named is PUM1 PUF domain R1-NWS (Homo sapiens, UniProt Q14671 828-1176, S863N;R864W;Q867S). The gist of the method: as §1

As for “GGCUAGAACUAGUGGAUCCCCCGGCGCCCGGCGGCUCGAGCCCGGGUAAGUGUAAAUAGUCUGCAUGCCGCCGGGCGCCAUGCCUGCAGGUCGACUCUAGAAAACAUG”, the binding signal with PUM1 PUF domain R4-MPH was 3.32 log2 enrichment (interaction score); with PUM1 PUF domain R6-GFQ it was 6.29 log2 enrichment (interaction score); with PUM1 PUF domain R8-RWE it was 3.03 log2 enrichment (interaction score); with PUM1 PUF domain R6-TWK, 2.26 log2 enrichment (interaction score); in the assay with PUM1 PUF domain R5-NRV, 2.44 log2 enrichment (interaction score); in the assay with PUM1 PUF domain R6-CYV it was 0.52 log2 enrichment (interaction score). The binding signal in the assay with PUM1 PUF domain R4-SNL was 2.52 log2 enrichment (interaction score); in the assay with PUM1 PUF domain R3-VYF, 5.15 log2 enrichment (interaction score); with PUM1 PUF domain R6-GHS it was 0.45 log2 enrichment (interaction score); in the assay with PUM1 PUF domain R3-ARA, 3.97 log2 enrichment (interaction score).

In the case of “GGCUAGAACUAGUGGAUCCCCCGGCGCCCGGCGGCUCGAGCCCGGGUAAGUGAAAAUAGUCUGCAUGCCGCCGGGCGCCAUGCCUGCAGGUCGACUCUAGAAAACAUG”, the binding signal with PUM1 PUF domain R6-GFQ was 0.48 log2 enrichment (interaction score); in the assay with PUM1 PUF domain R6-CYV it was 3.61 log2 enrichment (interaction score); with PUM1 PUF domain R6-GHS it was 2.5 log2 enrichment (interaction score).

Turning to “GGCUAGAACUAGUGGAUCCCCCGGCGCCCGGCGGCUCGAGCCCGGGUAAGCGUAAAUAGUCUGCAUGCCGCCGGGCGCCAUGCCUGCAGGUCGACUCUAGAAAACAUG”, the binding signal with PUM1 PUF domain R8-RWE was 4.69 log2 enrichment (interaction score); in the assay with PUM1 PUF domain R8-KKV, 2.53 log2 enrichment (interaction score); in the assay with PUM1 PUF domain R8-VYK, 4.78 log2 enrichment (interaction score).

“GGCUAGAACUAGUGGAUCCCCCGGCGCCCGGCGGCUCGAGCCCGGGUAAGUGUAAGUAGUCUGCAUGCCGCCGGGCGCCAUGCCUGCAGGUCGACUCUAGAAAACAUG”: in the assay with PUM1 PUF domain R3-ARA, the binding signal was 1.03 log2 enrichment (interaction score).

As to “GGCUAGAACUAGUGGAUCCCCCGGCGCCCGGCGGCUCGAGCCCGGGUAAGUGUAAUUAGUCUGCAUGCCGCCGGGCGCCAUGCCUGCAGGUCGACUCUAGAAAACAUG”, the binding signal with PUM1 PUF domain R3-RAP was 3.87 log2 enrichment (interaction score); in the assay with PUM1 PUF domain R3-ARA, 0.92 log2 enrichment (interaction score).

On to “GGCUAGAACUAGUGGAUCCCCCGGCGCCCGGCGGCUCGAGCCCGGGUAAGUGUACAUAGUCUGCAUGCCGCCGGGCGCCAUGCCUGCAGGUCGACUCUAGAAAACAUG”, for which the figures for the binding signal with PUM1 PUF domain R4-SNL and in the assay with PUM1 PUF domain R4-EYM were 1.34 log2 enrichment (interaction score) and 2.59 log2 enrichment (interaction score), respectively.

Consider “GGCUAGAACUAGUGGAUCCCCCGGCGCCCGGCGGCUCGAGCCCGGGUAAGUGUUAAUAGUCUGCAUGCCGCCGGGCGCCAUGCCUGCAGGUCGACUCUAGAAAACAUG”, for which the binding signal with PUM1 PUF domain R5-RMR is 2.49 log2 enrichment (interaction score); in the assay with PUM1 PUF domain R5-KAS, 5.33 log2 enrichment (interaction score).

As for “GGCUAGAACUAGUGGAUCCCCCGGCGCCCGGCGGCUCGAGCCCGGGUAAGUGUAAAUCGUCUGCAUGCCGCCGGGCGCCAUGCCUGCAGGUCGACUCUAGAAAACAUG”, the results for the binding signal with PUM1 PUF domain R1-QWR and in the assay with PUM1 PUF domain R1-QVK were 8.29 log2 enrichment (interaction score) and 2.91 log2 enrichment (interaction score), respectively.

On to “GGCUAGAACUAGUGGAUCCCCCGGCGCCCGGCGGCUCGAGCCCGGGUAAGUGUCAAUAGUCUGCAUGCCGCCGGGCGCCAUGCCUGCAGGUCGACUCUAGAAAACAUG”, for which the results for the binding signal in the assay with PUM1 PUF domain R5-RMR and with PUM1 PUF domain R5-KAS were 3.2 log2 enrichment (interaction score) and 3.47 log2 enrichment (interaction score), respectively.

As for “GGCUAGAACUAGUGGAUCCCCCGGCGCCCGGCGGCUCGAGCCCGGGUAAGUCUAAAUAGUCUGCAUGCCGCCGGGCGCCAUGCCUGCAGGUCGACUCUAGAAAACAUG”, the binding signal in the assay with PUM1 PUF domain R7-KRV is 5.35 log2 enrichment (interaction score).

In the case of “GGCUAGAACUAGUGGAUCCCCCGGCGCCCGGCGGCUCGAGCCCGGGUAAGUGUAAAUUGUCUGCAUGCCGCCGGGCGCCAUGCCUGCAGGUCGACUCUAGAAAACAUG”, the figures for the binding signal in the assay with PUM1 PUF domain R1-QWR, in the assay with PUM1 PUF domain R1-NWS and with PUM1 PUF domain R1-QVK were 3.12 log2 enrichment (interaction score), 5.3 log2 enrichment (interaction score) and 0.46 log2 enrichment (interaction score), respectively.

For “GGCUAGAACUAGUGGAUCCCCCGGCGCCCGGCGGCUCGAGCCCGGGUAAGUGUAUAUAGUCUGCAUGCCGCCGGGCGCCAUGCCUGCAGGUCGACUCUAGAAAACAUG”, the binding signal in the assay with PUM1 PUF domain R4-SNL was 4.22 log2 enrichment (interaction score).

For the sequence “GGCUAGAACUAGUGGAUCCCCCGGCGCCCGGCGGCUCGAGCCCGGGUAAGUGUGAAUAGUCUGCAUGCCGCCGGGCGCCAUGCCUGCAGGUCGACUCUAGAAAACAUG”, in the assay with PUM1 PUF domain R5-NRV, the binding signal is 2.59 log2 enrichment (interaction score).
